The results in this text go back to PubChem BioAssay (NCI).

This is part of a sample that, as a whole, favours compounds with a hit. Of some 79,000 tested, about 15% had one in any assay. Values without a mark were called inactive. Calls of active or inactive are those of the source. Rule as the data show it: active = growth inhibition above about 70%; inactive = the rest.

The first assay can be described thus: NCI Yeast Anticancer Drug Screen. Data for the rad50EPP+ strain (AID 151).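 Also: 0% = growth of vehicle-treated control cultures.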 Particulars: S. cerevisiae rad50 mutant strain, at 100.0 µM, stronger effect = higher value. The gist of the method:
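Vehicle-normalised growth inhibition; rad50EPP+ yeast strain, altered in DNA damage repair, compound-treated.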
For `O=[N+]([O-])c1cc[n+]([O-])cc1`, the growth inhibition was 98% (active).

For `CC1(C)CC(=O)C(/C=N/c2nc(-c3ccccc3)cs2)=C(O)C1`, the growth inhibition was 34%.

As for `Nc1nc(N)c2nc(CNc3ccc(C(=O)NC(CCC(=O)O)C(=O)O)cc3F)cnc2n1` (stereo unspecified), the growth inhibition is 39%.

Consider `COC(=O)CC1(O)C(/C=C/c2ccccc2)C(C(=O)OC)C(=O)C(C(=O)OC)C1C(=O)OC` (stereo unspecified), for which the growth inhibition is -16%.

Regarding `CC(C)(C)c1ccc(NS(=O)(=O)c2ccc(N)cc2)cc1`, the growth inhibition was 14%.

Turning to `CCN(CC)CCNc1ccc([N+](=O)[O-])c2nc3ccccc3c(N)c12`, the growth inhibition was 77% (active).

Consider `CCCCN(CCCC)C(=O)/C=C/c1ccccc1`, for which the growth inhibition was 33%.

In the case of `O=c1[nH]c(-c2ccccc2)nc2c1sc1nc3ccccc3n12`, the growth inhibition was -31%.

Consider `O=[N+]([O-])c1ccc2c(c1)/C(=N/N=C1c3ccccc3Cc3ccccc31)c1cc([N+](=O)[O-])cc([N+](=O)[O-])c1-2`, for which the growth inhibition was 94% (active).

On to `CC(C)C(C)/C=C\C(C)C1CCC2C3=CC=C4CC(O)CCC4(C)C3CCC21C` (stereo unspecified), for which the growth inhibition was 1%.

In the case of `O=C1Nc2ccc(Br)cc2C1=Nc1ccc2c(c1)OCO2`, the growth inhibition was -48%.

For `CCCCOCn1c(=O)[nH]c(=O)c2cc(Br)ccc21`, the growth inhibition is -92%.

`Cc1ccc(S/C(=C\C(=O)O)c2ccccc2)cc1`: the growth inhibition was 52%.

On to `O=[N+]([O-])/C=C/c1cc(Cl)c(/C=C/[N+](=O)[O-])cc1Cl`, for which the growth inhibition is 70% (active).

For the compound `Cc1cc(S(=O)(=O)Nc2nnc3cnc4ccccc4n23)c(S)cc1Cl`, the growth inhibition was -59%.

On to `O=C(/C=C/c1cc(Cl)cc(Cl)c1O)c1cccc(O)c1`, for which the growth inhibition is 97% (active).

Consider `NC1CCCCC1N.Nc1c(N=Nc2ccc(-c3ccc(N=Nc4cc(S(=O)(=O)[O-])c5ccccc5c4N)cc3)cc2)cc(S(=O)(=O)[O-])c2ccccc12.[OH3+].[OH3+].[Pt+4]`, for which the growth inhibition was 60%.

For the compound `COC(=O)CCC(NC(=S)N/N=C(\C)c1ccccn1)C(=O)OC` (stereo unspecified), the growth inhibition was 34%.

For `NC(=O)C(=O)NNc1ccccc1`, the growth inhibition is 96% (active).

For `COc1cc(C2SCC(=O)N2c2ccc(-c3ccc(-n4c(-c5ccccc5)nc5ccccc5c4=O)cc3)cc2)ccc1O` (stereo unspecified), the growth inhibition is 27%.

For `COc1ccc(/C=C/c2sc3ccccc3[n+]2CCCCI)cc1OC`, the growth inhibition is -3%.

For the compound `Cc1c(C(C)C)cc(OCCO)cc1C(C)C`, the growth inhibition was 16%.

As for `Cc1cc(NCCCCCCCCNc2cc(C)nc3cc(N)ccc23)c2ccc(N)cc2n1`, the growth inhibition is 95% (active).

In the case of `C=C(Cl)COC(=O)Nc1cccc(Cl)c1`, the growth inhibition is 84% (active).

For the compound `CC(=O)OC1CC2C(C)(C)C(=O)C=C[C@]2(C)C2CCC3(C)C(=CCC3[C@H](CO)C[C@H](O)C(=O)C(C)(C)O)[C@]12C` (stereo partly specified), the growth inhibition was -31%.

Turning to `COc1ccc(/C=C/C(=O)c2ccccc2)cc1OC`, the growth inhibition is 75% (active).

Take `COc1c(O)c(C=O)c(Br)c(C=O)c1O`: the growth inhibition is 99% (active).

Turning to `O=[N+]([O-])c1cc(Cl)cnc1Br`, the growth inhibition is 98% (active).

On to `Cc1ccc2c(c1)C1(SC(C)C(=O)N1c1ccc(Cl)cc1)C(=O)N2` (stereo unspecified), for which the growth inhibition is -3%.

Turning to `COc1cc(CSc2ccc(O)cc2)cc(O)c1O`, the growth inhibition was 0%.

As to `Cc1ccc2c3ccc4c(c3n(C)c2c1)C(=O)C=CC4=O`, the growth inhibition is 91% (active).

For the compound `O=C(Nc1ccc(Cl)cc1)Nc1nnc2nc(C(C(=O)c3cccc([N+](=O)[O-])c3Cl)c3nc4nnc(NC(=O)Nc5ccc(Cl)cc5)n4[nH]c3=O)c(=O)[nH]n12`, the growth inhibition was 29%.

As to `O=C(O)C1CC(c2ccccc2)=NN1c1ccccc1` (stereo unspecified), the growth inhibition is 51%.

As to `CCCCc1ccc(-n2c(C)c(COC(=O)NC)c(COC(=O)NC)c2C)cc1`, the growth inhibition was 92% (active).

`CCC(=O)c1cc(C(=O)C(=S)SC)cc(C(=O)C(=S)SC)c1`: the growth inhibition is 93% (active).

Regarding `CCn1c(O)c(C=Nc2ccccc2)s/c1=N/Nc1nc(-c2ccccc2)cs1`, the growth inhibition is 74% (active).

For the compound `Cc1ccccc1N=C(NO)c1ccccc1`, the growth inhibition was 67%.

For the compound `Cc1nc2ccccc2nc1NNc1ccccc1`, the growth inhibition was 84% (active).

A short description of the next assay: NCI Yeast Anticancer Drug Screen. Data for the mgt1 strain (AID 153). Conditions: S. cerevisiae mgt1 mutant growth inhibition; at 1.2 µM; stronger effect = higher value. The method, boiled down:
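Vehicle-normalized growth inhibition is determined in mgt1 yeast, a strain selected for a defined alteration in DNA repair or cell cycle control.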
As to `O=[N+]([O-])c1cc[n+]([O-])cc1`, the growth inhibition was -1%.

On to `CC1(C)CC(=O)C(/C=N/c2nc(-c3ccccc3)cs2)=C(O)C1`, for which the growth inhibition was -1%.

`Nc1nc(N)c2nc(CNc3ccc(C(=O)NC(CCC(=O)O)C(=O)O)cc3F)cnc2n1` (stereo unspecified): the growth inhibition is 19%.

Turning to `COC(=O)CC1(O)C(/C=C/c2ccccc2)C(C(=O)OC)C(=O)C(C(=O)OC)C1C(=O)OC` (stereo unspecified), the growth inhibition is -2%.

Take `CC(C)(C)c1ccc(NS(=O)(=O)c2ccc(N)cc2)cc1`: the growth inhibition was 0%.

For the compound `CCN(CC)CCNc1ccc([N+](=O)[O-])c2nc3ccccc3c(N)c12`, the growth inhibition is -14%.

Turning to `CCCCN(CCCC)C(=O)/C=C/c1ccccc1`, the growth inhibition was -4%.

Consider `O=c1[nH]c(-c2ccccc2)nc2c1sc1nc3ccccc3n12`, for which the growth inhibition was -20%.

In the case of `O=[N+]([O-])c1ccc2c(c1)/C(=N/N=C1c3ccccc3Cc3ccccc31)c1cc([N+](=O)[O-])cc([N+](=O)[O-])c1-2`, the growth inhibition was 16%.

With `CC(C)C(C)/C=C\C(C)C1CCC2C3=CC=C4CC(O)CCC4(C)C3CCC21C` (stereo unspecified), the growth inhibition is 0%.

For the compound `O=C1Nc2ccc(Br)cc2C1=Nc1ccc2c(c1)OCO2`, the growth inhibition was -9%.

`CCCCOCn1c(=O)[nH]c(=O)c2cc(Br)ccc21`: the growth inhibition is -52%.

On to `Cc1ccc(S/C(=C\C(=O)O)c2ccccc2)cc1`, for which the growth inhibition is -4%.

In the case of `O=[N+]([O-])/C=C/c1cc(Cl)c(/C=C/[N+](=O)[O-])cc1Cl`, the growth inhibition is 36%.

Take `Cc1cc(S(=O)(=O)Nc2nnc3cnc4ccccc4n23)c(S)cc1Cl`: the growth inhibition is -2%.

Turning to `O=C(/C=C/c1cc(Cl)cc(Cl)c1O)c1cccc(O)c1`, the growth inhibition is 14%.

Consider `NC1CCCCC1N.Nc1c(N=Nc2ccc(-c3ccc(N=Nc4cc(S(=O)(=O)[O-])c5ccccc5c4N)cc3)cc2)cc(S(=O)(=O)[O-])c2ccccc12.[OH3+].[OH3+].[Pt+4]`, for which the growth inhibition was 1%.

As for `COC(=O)CCC(NC(=S)N/N=C(\C)c1ccccn1)C(=O)OC` (stereo unspecified), the growth inhibition is 14%.

As to `NC(=O)C(=O)NNc1ccccc1`, the growth inhibition was 5%.

`COc1cc(C2SCC(=O)N2c2ccc(-c3ccc(-n4c(-c5ccccc5)nc5ccccc5c4=O)cc3)cc2)ccc1O` (stereo unspecified): the growth inhibition is 1%.

With `COc1ccc(/C=C/c2sc3ccccc3[n+]2CCCCI)cc1OC`, the growth inhibition was 0%.

Take `Cc1c(C(C)C)cc(OCCO)cc1C(C)C`: the growth inhibition was -4%.

Take `Cc1cc(NCCCCCCCCNc2cc(C)nc3cc(N)ccc23)c2ccc(N)cc2n1`: the growth inhibition was -72%.

Turning to `C=C(Cl)COC(=O)Nc1cccc(Cl)c1`, the growth inhibition is -14%.

As to `CC(=O)OC1CC2C(C)(C)C(=O)C=C[C@]2(C)C2CCC3(C)C(=CCC3[C@H](CO)C[C@H](O)C(=O)C(C)(C)O)[C@]12C` (stereo partly specified), the growth inhibition is -26%.

Turning to `COc1ccc(/C=C/C(=O)c2ccccc2)cc1OC`, the growth inhibition is -3%.

As to `COc1c(O)c(C=O)c(Br)c(C=O)c1O`, the growth inhibition was -2%.

For the compound `O=[N+]([O-])c1cc(Cl)cnc1Br`, the growth inhibition is 2%.

Turning to `Cc1ccc2c(c1)C1(SC(C)C(=O)N1c1ccc(Cl)cc1)C(=O)N2` (stereo unspecified), the growth inhibition was -5%.

For the compound `COc1cc(CSc2ccc(O)cc2)cc(O)c1O`, the growth inhibition is 1%.

For the compound `Cc1ccc2c3ccc4c(c3n(C)c2c1)C(=O)C=CC4=O`, the growth inhibition was 20%.

With `O=C(Nc1ccc(Cl)cc1)Nc1nnc2nc(C(C(=O)c3cccc([N+](=O)[O-])c3Cl)c3nc4nnc(NC(=O)Nc5ccc(Cl)cc5)n4[nH]c3=O)c(=O)[nH]n12`, the growth inhibition was 0%.

On to `O=C(O)C1CC(c2ccccc2)=NN1c1ccccc1` (stereo unspecified), for which the growth inhibition was -48%.

As for `CCCCc1ccc(-n2c(C)c(COC(=O)NC)c(COC(=O)NC)c2C)cc1`, the growth inhibition was -43%.

With `CCC(=O)c1cc(C(=O)C(=S)SC)cc(C(=O)C(=S)SC)c1`, the growth inhibition was -12%.

In the case of `CCn1c(O)c(C=Nc2ccccc2)s/c1=N/Nc1nc(-c2ccccc2)cs1`, the growth inhibition is 0%.

For the compound `Cc1ccccc1N=C(NO)c1ccccc1`, the growth inhibition was 0%.

In the case of `Cc1nc2ccccc2nc1NNc1ccccc1`, the growth inhibition was 4%.
